According to publication PMC7862700, “An all-to-all approach to the identification of sequence-specific readers for epigenetic DNA modifications on cytosine”:

What was measured:
Experiment in all cases: DAPPL (digital affinity profiling via proximity ligation, sequencing); 10 mM Tris-HCl pH 7.5, 50 mM NaCl, 1 mM DTT, 4% glycerol, room temperature, 30 min; GST-TFs on glutathione beads, 16-mer random dsDNA library, 0.1% formaldehyde crosslink after washing; high values mean tight binding
Details in all cases: protein: recombinant; tags: N-terminal GST; dsDNA, one strand shown
ERF = molecular target: T1, ERF (Homo sapiens, UniProt P50548 1-548)
T1 sequence: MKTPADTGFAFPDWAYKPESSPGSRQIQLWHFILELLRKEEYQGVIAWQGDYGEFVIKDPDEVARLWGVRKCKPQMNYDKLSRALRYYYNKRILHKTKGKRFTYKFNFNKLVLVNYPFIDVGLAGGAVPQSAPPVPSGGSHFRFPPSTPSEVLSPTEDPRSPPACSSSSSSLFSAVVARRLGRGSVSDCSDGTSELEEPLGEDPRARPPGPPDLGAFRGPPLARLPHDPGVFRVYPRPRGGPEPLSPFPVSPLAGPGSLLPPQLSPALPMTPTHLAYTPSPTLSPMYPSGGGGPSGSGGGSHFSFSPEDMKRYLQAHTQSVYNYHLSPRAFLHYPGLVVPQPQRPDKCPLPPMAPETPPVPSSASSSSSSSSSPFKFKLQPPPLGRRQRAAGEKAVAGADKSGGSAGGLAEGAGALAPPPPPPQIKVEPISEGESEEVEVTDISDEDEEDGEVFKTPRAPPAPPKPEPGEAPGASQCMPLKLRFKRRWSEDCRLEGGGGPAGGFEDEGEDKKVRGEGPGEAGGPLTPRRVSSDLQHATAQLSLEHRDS
Summary of the method: (§1)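 Sequencing on an Illumina NextSeq500 followed washing, crosslinking with 0.1% formaldehyde, proximity ligation (BsaI/T4 ligase, 1 h, 37 °C) and PCR amplification of pools that had been incubated for 30 min at room temperature with 200 nmole of a random double-stranded 16-mer DNA library in Tris/NaCl/DTT/glycerol buffer. Each pool held DNA-barcoded human transcription factors, expressed in yeast as GST fusions and captured on glutathione beads, plus a tag-only sample. Binding signal is a hexamer's read frequency for a factor divided by its frequency in the tag-only sample.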

ETV3L = molecular target: T2, ETV3L (Homo sapiens, UniProt Q6ZN32 1-361)
T2 sequence: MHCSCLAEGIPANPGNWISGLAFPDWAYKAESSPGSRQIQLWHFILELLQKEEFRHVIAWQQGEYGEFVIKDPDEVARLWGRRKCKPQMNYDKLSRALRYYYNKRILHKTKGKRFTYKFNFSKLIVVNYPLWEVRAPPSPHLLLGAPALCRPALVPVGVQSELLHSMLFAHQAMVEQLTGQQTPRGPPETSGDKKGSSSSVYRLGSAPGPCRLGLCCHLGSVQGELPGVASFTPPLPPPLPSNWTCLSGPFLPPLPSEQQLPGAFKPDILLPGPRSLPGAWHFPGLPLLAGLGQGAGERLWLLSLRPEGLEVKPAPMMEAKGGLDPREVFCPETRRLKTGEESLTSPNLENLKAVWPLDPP
Summary of the method: as §1

ETS2 = molecular target: T3, ETS2 (Homo sapiens, UniProt P15036 1-469)
T3 sequence: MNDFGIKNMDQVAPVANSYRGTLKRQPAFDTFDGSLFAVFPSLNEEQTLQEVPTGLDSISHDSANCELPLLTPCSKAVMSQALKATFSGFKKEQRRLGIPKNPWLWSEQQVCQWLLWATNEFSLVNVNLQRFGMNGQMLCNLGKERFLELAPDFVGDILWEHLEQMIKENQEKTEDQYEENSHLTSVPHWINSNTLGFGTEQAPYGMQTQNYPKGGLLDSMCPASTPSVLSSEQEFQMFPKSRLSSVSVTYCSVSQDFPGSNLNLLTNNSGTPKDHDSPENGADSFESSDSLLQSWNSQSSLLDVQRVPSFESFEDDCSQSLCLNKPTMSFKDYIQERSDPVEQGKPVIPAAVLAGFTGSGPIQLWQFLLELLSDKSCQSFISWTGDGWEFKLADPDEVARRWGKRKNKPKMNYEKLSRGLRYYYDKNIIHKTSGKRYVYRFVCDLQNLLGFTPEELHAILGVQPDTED
Summary of the method: as §1

SPDEF = molecular target: T4, SPDEF (Homo sapiens, UniProt O95238 1-335)
T4 sequence: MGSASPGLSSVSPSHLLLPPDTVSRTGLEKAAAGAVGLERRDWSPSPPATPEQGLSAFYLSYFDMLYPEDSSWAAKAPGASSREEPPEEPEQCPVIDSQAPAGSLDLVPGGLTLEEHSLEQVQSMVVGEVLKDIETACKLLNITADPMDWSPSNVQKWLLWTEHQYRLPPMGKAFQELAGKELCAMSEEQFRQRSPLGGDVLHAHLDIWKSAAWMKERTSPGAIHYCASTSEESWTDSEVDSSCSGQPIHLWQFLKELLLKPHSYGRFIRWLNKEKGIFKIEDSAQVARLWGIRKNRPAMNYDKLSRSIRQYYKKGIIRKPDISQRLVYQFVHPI
Summary of the method: as §1

ETV7 = molecular target: T5, ETV7 (Homo sapiens, UniProt Q9Y603 1-341)
T5 sequence: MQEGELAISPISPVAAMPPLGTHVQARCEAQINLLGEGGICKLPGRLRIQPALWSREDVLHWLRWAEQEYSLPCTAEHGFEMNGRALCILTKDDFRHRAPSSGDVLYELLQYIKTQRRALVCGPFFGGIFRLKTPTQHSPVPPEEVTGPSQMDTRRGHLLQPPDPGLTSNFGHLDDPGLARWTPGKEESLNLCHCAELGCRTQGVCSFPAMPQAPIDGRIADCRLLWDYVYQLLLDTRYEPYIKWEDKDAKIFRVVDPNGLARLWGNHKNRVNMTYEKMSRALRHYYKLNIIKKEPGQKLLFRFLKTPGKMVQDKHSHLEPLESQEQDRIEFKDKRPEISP
Summary of the method: as §1

ELF5 = molecular target: T6, ELF5 (Homo sapiens, UniProt Q9UKW6-2 1-255)
T6 sequence: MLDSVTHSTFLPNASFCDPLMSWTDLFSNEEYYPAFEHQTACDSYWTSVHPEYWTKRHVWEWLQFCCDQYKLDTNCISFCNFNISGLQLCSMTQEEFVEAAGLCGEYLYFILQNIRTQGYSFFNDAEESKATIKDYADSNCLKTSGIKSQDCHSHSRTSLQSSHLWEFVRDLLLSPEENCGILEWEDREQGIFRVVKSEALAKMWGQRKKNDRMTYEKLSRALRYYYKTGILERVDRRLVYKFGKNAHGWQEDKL
Summary of the method: as §1

ETV3 = molecular target: T7, ETV3 (Homo sapiens, UniProt P41162-2 1-143)
T7 sequence: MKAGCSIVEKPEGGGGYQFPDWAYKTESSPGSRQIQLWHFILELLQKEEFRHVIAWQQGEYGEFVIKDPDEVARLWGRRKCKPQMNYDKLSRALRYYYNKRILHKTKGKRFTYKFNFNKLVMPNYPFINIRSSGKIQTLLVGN
Summary of the method: as §1

ETV6 = ETV6 (Homo sapiens, UniProt P41212 1-452)
Sequence of ETV6 (P41212 whole entry): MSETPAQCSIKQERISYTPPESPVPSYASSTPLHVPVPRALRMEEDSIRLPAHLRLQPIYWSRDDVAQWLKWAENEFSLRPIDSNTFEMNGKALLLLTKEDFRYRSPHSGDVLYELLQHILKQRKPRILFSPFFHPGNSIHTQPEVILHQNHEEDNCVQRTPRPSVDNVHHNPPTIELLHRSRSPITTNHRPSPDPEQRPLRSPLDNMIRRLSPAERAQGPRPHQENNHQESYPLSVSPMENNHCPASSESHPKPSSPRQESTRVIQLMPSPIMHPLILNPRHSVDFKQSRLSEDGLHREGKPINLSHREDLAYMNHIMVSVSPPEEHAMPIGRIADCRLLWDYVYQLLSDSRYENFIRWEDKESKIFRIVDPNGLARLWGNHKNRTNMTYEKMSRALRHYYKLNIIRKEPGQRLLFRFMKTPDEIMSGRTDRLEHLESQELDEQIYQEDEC
Summary of the method: as §1

Sequence	binding signal (ERF)	binding signal (ETV3L)	binding signal (ETS2)	binding signal (SPDEF)	binding signal (ETV7)	binding signal (ELF5)	binding signal (ETV3)	binding signal (ETV6)
AACACA	1.39 fold enrichment (6-mer frequency, TF over GST control)	1.34 fold enrichment (6-mer frequency, TF over GST control)	1.38 fold enrichment (6-mer frequency, TF over GST control)	1.41 fold enrichment (6-mer frequency, TF over GST control)	1.46 fold enrichment (6-mer frequency, TF over GST control)	1.36 fold enrichment (6-mer frequency, TF over GST control)	1.35 fold enrichment (6-mer frequency, TF over GST control)	1.29 fold enrichment (6-mer frequency, TF over GST control)
TATGTT	1.17 fold enrichment (6-mer frequency, TF over GST control)	1.2 fold enrichment (6-mer frequency, TF over GST control)	1.24 fold enrichment (6-mer frequency, TF over GST control)	1.18 fold enrichment (6-mer frequency, TF over GST control)	1.33 fold enrichment (6-mer frequency, TF over GST control)	1.24 fold enrichment (6-mer frequency, TF over GST control)	1.26 fold enrichment (6-mer frequency, TF over GST control)	1.08 fold enrichment (6-mer frequency, TF over GST control)
CTCCGG	1.56 fold enrichment (6-mer frequency, TF over GST control)	1.61 fold enrichment (6-mer frequency, TF over GST control)	1.6 fold enrichment (6-mer frequency, TF over GST control)	1.89 fold enrichment (6-mer frequency, TF over GST control)	1.32 fold enrichment (6-mer frequency, TF over GST control)	1.58 fold enrichment (6-mer frequency, TF over GST control)	1.62 fold enrichment (6-mer frequency, TF over GST control)	1.56 fold enrichment (6-mer frequency, TF over GST control)
TAGTTA	1.18 fold enrichment (6-mer frequency, TF over GST control)	1.1 fold enrichment (6-mer frequency, TF over GST control)	1.12 fold enrichment (6-mer frequency, TF over GST control)	1.06 fold enrichment (6-mer frequency, TF over GST control)	1.1 fold enrichment (6-mer frequency, TF over GST control)	1.06 fold enrichment (6-mer frequency, TF over GST control)	1.12 fold enrichment (6-mer frequency, TF over GST control)	1.16 fold enrichment (6-mer frequency, TF over GST control)
GATCTT	1.15 fold enrichment (6-mer frequency, TF over GST control)	1.15 fold enrichment (6-mer frequency, TF over GST control)	1.15 fold enrichment (6-mer frequency, TF over GST control)	1.42 fold enrichment (6-mer frequency, TF over GST control)	1.28 fold enrichment (6-mer frequency, TF over GST control)	1.29 fold enrichment (6-mer frequency, TF over GST control)	1.24 fold enrichment (6-mer frequency, TF over GST control)	1.14 fold enrichment (6-mer frequency, TF over GST control)
TTAATA	1.24 fold enrichment (6-mer frequency, TF over GST control)	1.28 fold enrichment (6-mer frequency, TF over GST control)	1.21 fold enrichment (6-mer frequency, TF over GST control)	1.14 fold enrichment (6-mer frequency, TF over GST control)	1.23 fold enrichment (6-mer frequency, TF over GST control)	1.12 fold enrichment (6-mer frequency, TF over GST control)	1.09 fold enrichment (6-mer frequency, TF over GST control)	1.15 fold enrichment (6-mer frequency, TF over GST control)
AATTGA	1.24 fold enrichment (6-mer frequency, TF over GST control)	1.13 fold enrichment (6-mer frequency, TF over GST control)	1.26 fold enrichment (6-mer frequency, TF over GST control)	1.15 fold enrichment (6-mer frequency, TF over GST control)	1.28 fold enrichment (6-mer frequency, TF over GST control)	1.21 fold enrichment (6-mer frequency, TF over GST control)	1.17 fold enrichment (6-mer frequency, TF over GST control)	1.19 fold enrichment (6-mer frequency, TF over GST control)
TTCGTT	1.37 fold enrichment (6-mer frequency, TF over GST control)	1.37 fold enrichment (6-mer frequency, TF over GST control)	1.3 fold enrichment (6-mer frequency, TF over GST control)	1.39 fold enrichment (6-mer frequency, TF over GST control)	1.55 fold enrichment (6-mer frequency, TF over GST control)	1.32 fold enrichment (6-mer frequency, TF over GST control)	1.3 fold enrichment (6-mer frequency, TF over GST control)	1.29 fold enrichment (6-mer frequency, TF over GST control)
CTCTTG	1.53 fold enrichment (6-mer frequency, TF over GST control)	1.42 fold enrichment (6-mer frequency, TF over GST control)	1.23 fold enrichment (6-mer frequency, TF over GST control)	1.26 fold enrichment (6-mer frequency, TF over GST control)	1.27 fold enrichment (6-mer frequency, TF over GST control)	1.43 fold enrichment (6-mer frequency, TF over GST control)	1.35 fold enrichment (6-mer frequency, TF over GST control)	1.2 fold enrichment (6-mer frequency, TF over GST control)
ATATTA	1.16 fold enrichment (6-mer frequency, TF over GST control)	1.17 fold enrichment (6-mer frequency, TF over GST control)	1.06 fold enrichment (6-mer frequency, TF over GST control)	1.11 fold enrichment (6-mer frequency, TF over GST control)	1.1 fold enrichment (6-mer frequency, TF over GST control)	1.09 fold enrichment (6-mer frequency, TF over GST control)	1.18 fold enrichment (6-mer frequency, TF over GST control)	1.13 fold enrichment (6-mer frequency, TF over GST control)
CTATTT	1.63 fold enrichment (6-mer frequency, TF over GST control)	1.82 fold enrichment (6-mer frequency, TF over GST control)	1.71 fold enrichment (6-mer frequency, TF over GST control)	1.57 fold enrichment (6-mer frequency, TF over GST control)	1.66 fold enrichment (6-mer frequency, TF over GST control)	1.72 fold enrichment (6-mer frequency, TF over GST control)	1.63 fold enrichment (6-mer frequency, TF over GST control)	1.9 fold enrichment (6-mer frequency, TF over GST control)
ATTGCG	1.35 fold enrichment (6-mer frequency, TF over GST control)	1.29 fold enrichment (6-mer frequency, TF over GST control)	1.27 fold enrichment (6-mer frequency, TF over GST control)	1.09 fold enrichment (6-mer frequency, TF over GST control)	1.17 fold enrichment (6-mer frequency, TF over GST control)	1.21 fold enrichment (6-mer frequency, TF over GST control)	1.16 fold enrichment (6-mer frequency, TF over GST control)	1.27 fold enrichment (6-mer frequency, TF over GST control)
CAATTC	1.26 fold enrichment (6-mer frequency, TF over GST control)	1.27 fold enrichment (6-mer frequency, TF over GST control)	1.24 fold enrichment (6-mer frequency, TF over GST control)	1.33 fold enrichment (6-mer frequency, TF over GST control)	1.24 fold enrichment (6-mer frequency, TF over GST control)	1.25 fold enrichment (6-mer frequency, TF over GST control)	1.31 fold enrichment (6-mer frequency, TF over GST control)	1.16 fold enrichment (6-mer frequency, TF over GST control)
GCTTTA	1.25 fold enrichment (6-mer frequency, TF over GST control)	1.15 fold enrichment (6-mer frequency, TF over GST control)	1.2 fold enrichment (6-mer frequency, TF over GST control)	1.06 fold enrichment (6-mer frequency, TF over GST control)	1.19 fold enrichment (6-mer frequency, TF over GST control)	1.08 fold enrichment (6-mer frequency, TF over GST control)	1.13 fold enrichment (6-mer frequency, TF over GST control)	1.1 fold enrichment (6-mer frequency, TF over GST control)
TCCTTT	1.62 fold enrichment (6-mer frequency, TF over GST control)	1.85 fold enrichment (6-mer frequency, TF over GST control)	1.67 fold enrichment (6-mer frequency, TF over GST control)	1.76 fold enrichment (6-mer frequency, TF over GST control)	1.59 fold enrichment (6-mer frequency, TF over GST control)	2 fold enrichment (6-mer frequency, TF over GST control)	1.78 fold enrichment (6-mer frequency, TF over GST control)	1.76 fold enrichment (6-mer frequency, TF over GST control)
